Data on 13 molecules can be found in PubChem BioAssay.

Assay [1] has as its system Neuropilin-2 / VEGF-C interaction (human). Briefly: inhibitors of NRP2–VEGF-C binding, biochemical, microplate binding format, z-score (AID 743281; call rule not given here). To be noted: microplate NRP2/VEGF-C binding assay; stronger effect = lower value.
A short description of assay [2]: modulation of C. elegans fzo-1 (AID 1259413; call rule not given here;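 note: fzo-1 mutant C. elegans worms in liquid wells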). To be noted: C. elegans fzo-1 modulator screen, mean read-out; stronger effect = higher value.
A short description of assay [3]: growth inhibition of DIPG glioma cells, dose response, cell-based, SU-DIPG-XIII, MIPE4.0, CellTiter-Glo, qHTS (AID 1347061; cut-off not given, nearly all actives have AC50 up to about 37 µM;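 note: cells exposed to compound for 48 hours before readout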). Particulars: SU-DIPG-XIII viability, CellTiter-Glo ATP luminescence.
The nature of assay [4]: growth inhibition of DIPG glioma cells, dose response, cell-based, JHH-DIPG-1, MIPE4.0, CellTiter-Glo, qHTS (AID 1347062; cut-off not given, nearly all actives have AC50 up to about 27 µM). Particulars: JHH-DIPG-1 viability, CellTiter-Glo ATP luminescence. A general note: In ATP-based viability assays light output follows the ATP content of the culture.
The nature of assay [5]: growth inhibition of DIPG glioma cells, dose response, cell-based, SU-DIPG-IV, MIPE4.0, CellTiter-Glo, qHTS (AID 1347063; cut-off not given, nearly all actives have AC50 up to about 30 µM;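 note: compound exposure lasted 48 hours before the viability readout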). To be noted: SU-DIPG-IV viability, CellTiter-Glo ATP luminescence.
Assay [6] can be described thus: modifiers of HSF1 nuclear foci, imaging, Selleck Cancer Library (AID 1347162; in the data active = plate-normalised HSF1 focus index below about 0.46). Particulars: human cells, at 10 µM; SSMD: measured here: HSF1 foci SSMD mean; cell count: measured here: cell number; plate-normalised HSF1 focus index: stronger effect = lower value.
A further assay relates to F380Y/beta1. Briefly: modulators of BK channel variants, profiling panel, selectivity assay, cell-based, U2OS BacMam, thallium flux, beta subunits (AID 1259406).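 Note: initial slope of Thallos dye fluorescence rise after thallium is added; log ratio against the mean of 0.3% DMSO vehicle wells on the same plate.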 Particulars: at 30 µM.
The test system of another assay is F380Y/beta4. Described as above. To be noted: at 30 µM.
For assay [7], the target named is Calcium-activated potassium channel subunit alpha-1 (Homo sapiens) + Leucine-rich repeat-containing protein 26 (Homo sapiens) (UniProt Q12791+Q2I0M4). The assay is described as above. To be noted: F380Y/Slo1WT/gamma1, at 30 µM.
Calcium-activated potassium channel subunit alpha-1 (Homo sapiens) + Leucine-rich repeat-containing protein 26 (Homo sapiens), sequence (Q2I0M4 whole entry, looked up, one chain of several): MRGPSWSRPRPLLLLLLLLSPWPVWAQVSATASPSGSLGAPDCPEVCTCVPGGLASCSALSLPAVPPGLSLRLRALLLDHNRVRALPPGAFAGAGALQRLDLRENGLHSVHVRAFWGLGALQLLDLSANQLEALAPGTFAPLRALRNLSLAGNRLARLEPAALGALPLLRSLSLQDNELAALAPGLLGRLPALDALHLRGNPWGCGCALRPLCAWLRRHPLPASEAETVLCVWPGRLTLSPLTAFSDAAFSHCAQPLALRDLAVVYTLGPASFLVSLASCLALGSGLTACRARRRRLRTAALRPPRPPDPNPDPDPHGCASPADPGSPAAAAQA
In another assay the test system is R275C/beta4. The assay is described as above. Particulars: at 30 µM.
Assay [8] in a line: viability rescue of complex I mutant cybrids, primary screen, cell-based, galactose medium, ATP luminescence (AID 1645843;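 active = z-score of at least 1.8 in each of two replicates, scored against plate mean and spread of sample wells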;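 note: positive z means more ATP and so rescue of galactose-driven cybrid death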). To be noted: complex I mutant cybrid cells, 72 h, stronger effect = higher value.
A short description of assay [9]: survival rescue of mitochondrial mutant cells in low glucose, primary screen, MELAS cybrids, Rieske KO mouse fibroblasts, CellTiter-Glo (AID 1508586;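 active = mean z-score across replicates of 1.96 or higher in either the MELAS or the Rieske mutant cell line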;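 note: z relative to plate mean and SD of compound and empty wells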).
Assay [10] is described as follows: differential killing of epithelial or mesenchymal cells, primary screen, imaging, PC-3E GFP, TEM4-18 mCherry, co-culture (AID 1345086;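 active = compounds killing one labelled cell type while sparing the other, by normalised counts and ratio limits, not self-fluorescent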;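 note: cells exposed to compound for 72 h before imaging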;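 for red/green cell ratio (normalised): normalised mesenchymal count divided by normalised epithelial count so high means epithelial killing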). To be noted: imaging cell counts, at 1 µM.
The target in assay [11] is NAD(+) hydrolase SARM1 (Homo sapiens) (UniProt Q6SZW1). Briefly: SARM1 TIR NADase inhibitors, cell lysate, NAD-Glo luminescence (AID 1508614;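 active = compound whose remaining NAD level is above about 45 nM, limit read from the data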;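 note: higher remaining NAD means stronger inhibition of SARM1 NADase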). Particulars: SAM-TIR HEK293T lysate NADase, at 1 µM, stronger effect = higher value.
NAD(+) hydrolase SARM1 (Homo sapiens), sequence (Q6SZW1 whole entry, looked up): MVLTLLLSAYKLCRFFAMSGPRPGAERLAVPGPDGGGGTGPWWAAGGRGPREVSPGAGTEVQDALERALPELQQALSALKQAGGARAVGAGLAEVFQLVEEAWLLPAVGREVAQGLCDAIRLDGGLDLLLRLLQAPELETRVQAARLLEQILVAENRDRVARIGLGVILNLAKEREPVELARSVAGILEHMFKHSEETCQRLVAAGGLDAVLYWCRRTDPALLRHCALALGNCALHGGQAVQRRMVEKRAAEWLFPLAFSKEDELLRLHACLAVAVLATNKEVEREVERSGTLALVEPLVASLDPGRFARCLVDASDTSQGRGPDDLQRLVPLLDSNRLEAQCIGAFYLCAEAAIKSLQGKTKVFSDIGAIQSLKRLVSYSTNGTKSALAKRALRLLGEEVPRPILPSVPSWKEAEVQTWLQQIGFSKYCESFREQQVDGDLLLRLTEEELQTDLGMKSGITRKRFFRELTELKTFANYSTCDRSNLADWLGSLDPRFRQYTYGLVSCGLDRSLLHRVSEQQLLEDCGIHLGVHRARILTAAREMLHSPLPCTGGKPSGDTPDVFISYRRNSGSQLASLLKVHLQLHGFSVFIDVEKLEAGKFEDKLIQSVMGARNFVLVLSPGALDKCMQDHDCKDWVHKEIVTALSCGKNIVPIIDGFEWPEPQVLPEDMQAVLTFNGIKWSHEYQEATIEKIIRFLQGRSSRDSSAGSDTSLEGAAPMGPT
Assay [12] relates to Aerobactin synthetase IucA (Klebsiella pneumoniae). Briefly: IucA aerobactin synthetase inhibitors, biochemical, Tocris library, absorbance (AID 1345561; call rule not given here;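 note: 100% = enzyme without compound and 0% = no enzyme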). Particulars: purified IucA enzyme assay, absorbance (OD) read-out; stronger effect = lower value;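 tested at 8 µM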.
Assay [13] is described as follows: polyglutamine-triggered caspase-3 activation inhibitors, cell-based (AID 1583). To be noted: polyglutamine-induced caspase-3 activation, cell assay; stronger effect = higher value;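 tested at 10 µM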.
Assay [14] is described as follows: suppressors of polyQ aggregation in yeast, 75Q-TubU reporter (AID 1593). To be noted: Yeast 75Q polyglutamine aggregation reporter.
The mark [15] stands for this setting: MELAS cybrid survival, CellTiter-Glo 48 h, stronger effect = higher value.
Where [16] appears, read: Rieske KO mouse fibroblast survival, CellTiter-Glo 72 h.

Several values for one entry are separate records, joined by “and”; a condition that tells them apart may be missing. Equal entries are not always repeated. Inconclusive results are not listed. Activity calls are given as the source filed them.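 Rule for the calls, unless noted: active = thallium flux through the channel raised or lowered by more than 3 SD from vehicle-only wells, actives on both sides; inactive = the rest.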

Consider `CC(C)[C@]12O[C@H]1[C@@H]1O[C@]13[C@]1(O[C@H]1C[C@H]1C4=C(CC[C@@]13C)C(=O)OC4)[C@@H]2O`, for which the z-score in [1] is 0.859 (inactive). Also, the mean signal in [2] is 159 (inactive). Further, the result in assay [3], in assay [4] and in assay [5] was inactive. Also, the SSMD in assay [6] was -5.07. The cell count in [6] was 6670. Further, the plate-normalised HSF1 focus index in assay [6] was 0.769 (inactive). In addition, the log fold change Tl+ flux is -0.0154 (inactive) in the assay with F380Y/beta1, 0.00828 (inactive) in the assay on F380Y/beta4, 0.0324 (inactive) in assay [7] and 0.0135 (inactive) in the assay with R275C/beta4.

Consider `CCCCCCCCCOc1ccc2[nH]cc(CCN)c2c1`, for which the results for the z-score in assay [1] and in [8] were -2.82 (inactive) and -1.44 (inactive), respectively. The mean signal in [2] is 264 (inactive).

For the molecule `O=C1CN=C(c2ccccc2)c2cc([N+](=O)[O-])ccc2N1`, the z-score in assay [1] is 1.12 (inactive); in [8], 1.3 (inactive). In addition, in assay [2], the mean signal is 253 (inactive). In addition, the log fold change Tl+ flux with F380Y/beta1 was -0.0368 (inactive); with F380Y/beta4, 0.0387 (inactive); in assay [7], 0.000443 (inactive); in the assay on R275C/beta4, 0.0133 (inactive).

As for `C[C@]12CC(=CO)C(=O)C[C@@H]1CC[C@@H]1[C@@H]2CC[C@@]2(C)[C@H]1CC[C@]2(C)O`, the results for the z-score in assay [9] (setting [15]) and in [9] (setting [16]) were 0.172 (inactive) and 0.741, respectively. Further, the log fold change Tl+ flux is 0.204 (active) in the assay on F380Y/beta1, 0.113 (active) in the assay with F380Y/beta4, 0.208 (active) in assay [7] and 0.148 (active) with R275C/beta4.

Take `CCN(C(C)=O)c1cccc(-c2ccnc3c(C#N)cnn23)c1`: the z-score in [1] was -0.583 (inactive); in assay [9] (setting [15]), 0.804 (inactive); in assay [9] (setting [16]), 0.277; in assay [8], 0.945 (inactive). Besides, the mean signal in assay [2] is 228 (inactive). Further, the red/green cell ratio (normalised) in assay [10] (actives lie on both sides) was 1.11 (inactive). In addition, the normalised cell number is 1.1 in [10] (measured here: epithelial PC-3E GFP cell survival) and 1.22 in assay [10] (measured here: mesenchymal TEM4-18 mCherry cell survival). In addition, the remaining NAD in assay [11] is 10 nM (inactive).

As usually defined, the remaining activity is the signal under treatment as a percentage of the control signal. On to `CCCCC/C=C\C/C=C\C/C=C\C/C=C\CCCC(=O)Nc1ccc(O)cc1`, for which the z-score is 0.572 (inactive) in assay [1] and -0.695 (inactive) in [8]. The mean signal in assay [2] is 245 (inactive). Besides, in [12], the remaining activity was 113% (inactive).

`CN1CC[C@@H](c2ccc(F)cc2)[C@H](COc2ccc3c(c2)OCO3)C1`: in assay [1], the z-score was -0.473 (inactive). The log fold change Tl+ flux is 0.0692 (inactive) with F380Y/beta1, 0.102 (active) in the assay on F380Y/beta4, -0.0237 (inactive) in [7] and 0.0863 (active) with R275C/beta4.

Take `C[C@]12CCC(=O)C=C1CC[C@@H]1[C@@H]2CC[C@@]2(C)[C@H]1CC[C@]2(C)O`: the call in assay [3] and in [4] was inactive. The log fold change Tl+ flux in the assay with F380Y/beta1 was 0.0212 (inactive); in the assay on F380Y/beta4 it was -0.105 (active); in assay [7], 0.0144 (inactive); with R275C/beta4 it was 0.00989 (inactive).

As a reminder, the inhibition is the relative decrease from the control value, in per cent. On to `O=C1Nc2ccc(Cl)cc2C(c2ccccc2Cl)=NC1O` (stereo not given), for which the inhibition in assay [13] was -16.4%. This molecule showed a score in [14] of 0.78. Besides, the values for the z-score in [1] and in [8] were -0.398 (inactive) and 0.845 (inactive), respectively. The mean signal in assay [2] was 233 (inactive).

Turning to `COc1ccc2c(c1)C13CCCC[C@@H]1C(C2)N(C)CC3` (stereo not given in full), the z-score in [1] is -0.757 (inactive). Also, the mean signal in assay [2] is 229 (inactive).

Consider `COc1ccc2[nH]cc(C3=CCNCC3)c2c1`, for which the z-score in assay [1] is -1.09 (inactive); in assay [8], -1.57 (inactive) and -0.95 (inactive). Moreover, the mean signal in assay [2] was 255 (inactive). The remaining activity in [12] is 103% (inactive). Also, the log fold change Tl+ flux in the assay on F380Y/beta1 was 0.0695 (inactive); in the assay with F380Y/beta4, 0.0777 (inactive); in assay [7], 0.0216 (inactive); in the assay with R275C/beta4 it was 0.0779 (inactive).

Regarding `Clc1ccc(CON=C(Cn2ccnc2)c2ccc(Cl)cc2Cl)c(Cl)c1`, the z-score in assay [8] was -1.88 (inactive). Also, the log fold change Tl+ flux in the assay with F380Y/beta1 was -0.00723 (inactive); in the assay with F380Y/beta4, -0.00465 (inactive); in the assay with R275C/beta4, 0.02 (inactive).

Consider `CN=C1CN(O)C(c2ccccc2)=c2cc(Cl)ccc2=N1`, for which the inhibition in [13] turned out to be 6.92%. For the same molecule, in assay [14], the score was 1.19. In addition, the figures for the z-score in assay [1] and in assay [8] were 0.413 (inactive) and 0.34 (inactive), respectively. Moreover, the mean signal in assay [2] is 209 (inactive). The log fold change Tl+ flux in the assay with F380Y/beta1 was 0.0256 (inactive); in the assay with F380Y/beta4, 0.0618 (inactive); in [7], 0.00615 (inactive); in the assay with R275C/beta4 it was 0.0262 (inactive).
